Assay results as given in PubChem BioAssay (NCATS).
Records with an inconclusive call do not appear. A call without a number means that no potency is given here. The source made the active and inactive calls. Unless noted, calls come from the whole dose curve; as a rule, active = well fitted curve in the direction sought with a large enough effect; inconclusive = small, poorly fitted or top-dose-only effect, or another doubt; inactive = no such curve, though single readings can be large; an effect the other way counts as inactive or inconclusive.

Columns and labels:
[1] = target: Parathyroid hormone/parathyroid hormone-related peptide receptor (Homo sapiens) (UniProt Q03431); assay: qHTS for PTHR1 Agonists: Optimization Screen against the NCGC LOPAC library (AID 1347079);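 note: GloSensor cAMP luminescence in HEK-293 GP2 cells expressing human PTHR1 with IBMX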
Sequence of Parathyroid hormone/parathyroid hormone-related peptide receptor (Homo sapiens) (Q03431 whole entry, looked up): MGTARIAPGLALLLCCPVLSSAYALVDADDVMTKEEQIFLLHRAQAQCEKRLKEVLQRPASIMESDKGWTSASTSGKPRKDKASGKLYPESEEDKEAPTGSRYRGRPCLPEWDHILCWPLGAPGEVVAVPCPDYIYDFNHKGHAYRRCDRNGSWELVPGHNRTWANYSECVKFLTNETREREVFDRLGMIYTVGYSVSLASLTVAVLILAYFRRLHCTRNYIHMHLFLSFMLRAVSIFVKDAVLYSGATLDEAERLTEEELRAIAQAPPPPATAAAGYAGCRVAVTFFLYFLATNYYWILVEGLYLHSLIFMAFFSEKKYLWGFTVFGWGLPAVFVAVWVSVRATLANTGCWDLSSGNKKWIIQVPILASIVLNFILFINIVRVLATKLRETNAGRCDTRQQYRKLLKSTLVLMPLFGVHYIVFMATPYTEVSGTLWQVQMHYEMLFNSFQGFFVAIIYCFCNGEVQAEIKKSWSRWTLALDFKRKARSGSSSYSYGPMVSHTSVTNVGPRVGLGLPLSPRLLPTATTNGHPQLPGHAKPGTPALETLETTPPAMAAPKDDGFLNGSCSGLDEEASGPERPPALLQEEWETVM
How it was run: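 Agonist readout: GloSensor cAMP luminescence, read after 15 min at room temperature. HEK-293-derived GP2 line carries PTHR1; compounds tested as a titration for 1 hr at 37C in presence of IBMX. M-PTH (1-15) served as control.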

[2] = qHTS for Inhibitors of the Functional Ribonucleoprotein Complex (vRNP) of Lassa (LASV) Arenavirus: LASV Primary Screen - GLuc reporter signal (AID 1347082; calls by dose curve; tested in HEK293 reporter line; note: series mostly up to about 57 µM; nearly all actives have a fitted effect of over 60% in size)
[3] = qHTS for Inhibitors of the Functional Ribonucleoprotein Complex (vRNP) of Lassa (LASV) Arenavirus: Viability assay - alamar blue signal for LASV Primary Screen (AID 1347083; calls by dose curve; tested in HEK293 reporter line; note: nearly all actives have a fitted effect of over 80% in size; note: potency is the fitted concentration of half-maximal effect)
[4] = qHTS for Inhibitors of the Functional Ribonucleoprotein Complex (vRNP) of Lymphocytic Choriomeningitis Arenaviruses (LCMV): Viability assay - alamar blue signal for LCMV Primary Screen (AID 1347085; calls by dose curve; tested in HEK293 reporter line; note: nearly all actives have a fitted effect of over 80% in size; note: potency is the fitted concentration of half-maximal effect)
[5] = target: Nucleoprotein (Lymphocytic choriomeningitis virus (strain Armstrong)) (UniProt P09992); assay: qHTS for Inhibitors of the Functional Ribonucleoprotein Complex (vRNP) of Lymphocytic Choriomeningitis Arenaviruses (LCMV): LCMV Primary Screen - GLuc reporter signal (AID 1347086; calls by dose curve; note: series mostly up to about 57 µM; nearly all actives have a fitted effect of over 70% in size)
Sequence of Nucleoprotein (Lymphocytic choriomeningitis virus (strain Armstrong)) (P09992 whole entry, looked up): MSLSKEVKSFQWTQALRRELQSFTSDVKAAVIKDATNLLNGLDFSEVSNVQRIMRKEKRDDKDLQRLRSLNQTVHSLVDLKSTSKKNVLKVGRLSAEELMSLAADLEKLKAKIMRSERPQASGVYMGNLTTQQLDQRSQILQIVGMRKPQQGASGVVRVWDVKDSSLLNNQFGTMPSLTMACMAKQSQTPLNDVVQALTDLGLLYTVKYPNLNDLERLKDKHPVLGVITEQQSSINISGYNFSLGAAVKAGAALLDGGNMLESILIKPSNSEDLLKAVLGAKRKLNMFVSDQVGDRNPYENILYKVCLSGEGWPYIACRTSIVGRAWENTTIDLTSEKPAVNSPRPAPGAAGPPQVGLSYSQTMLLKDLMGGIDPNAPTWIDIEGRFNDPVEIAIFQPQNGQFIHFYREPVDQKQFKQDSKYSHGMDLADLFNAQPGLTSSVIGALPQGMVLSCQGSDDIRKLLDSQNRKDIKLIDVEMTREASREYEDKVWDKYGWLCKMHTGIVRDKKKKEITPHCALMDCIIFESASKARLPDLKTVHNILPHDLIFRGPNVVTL

[6] = target: Tyrosine-protein phosphatase non-receptor type substrate 1 (Homo sapiens) + Leukocyte surface antigen CD47 (Homo sapiens) (UniProt P78324+Q08722); assay: CD47-SIRPalpha protein protein interaction - Alpha assay qHTS validation (AID 1347059);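 note: bead proximity luminescence from CD47 binding SIRPalpha after compound preincubation with SIRPalpha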
Sequence of Tyrosine-protein phosphatase non-receptor type substrate 1 (Homo sapiens) + Leukocyte surface antigen CD47 (Homo sapiens) (P78324 whole entry, looked up): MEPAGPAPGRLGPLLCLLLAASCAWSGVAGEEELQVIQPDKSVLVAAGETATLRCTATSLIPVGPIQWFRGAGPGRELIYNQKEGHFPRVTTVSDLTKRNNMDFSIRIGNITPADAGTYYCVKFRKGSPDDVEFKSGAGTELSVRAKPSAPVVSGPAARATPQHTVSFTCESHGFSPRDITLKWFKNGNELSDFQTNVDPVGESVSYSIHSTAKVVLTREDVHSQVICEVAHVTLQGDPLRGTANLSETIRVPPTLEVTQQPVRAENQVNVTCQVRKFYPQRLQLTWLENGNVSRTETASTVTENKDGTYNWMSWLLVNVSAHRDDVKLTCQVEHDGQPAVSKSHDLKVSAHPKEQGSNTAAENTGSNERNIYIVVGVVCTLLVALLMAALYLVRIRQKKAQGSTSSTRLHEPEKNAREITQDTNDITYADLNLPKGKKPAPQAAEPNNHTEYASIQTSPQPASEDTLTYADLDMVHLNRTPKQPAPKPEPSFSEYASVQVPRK
Sequence of Tyrosine-protein phosphatase non-receptor type substrate 1 (Homo sapiens) + Leukocyte surface antigen CD47 (Homo sapiens) (Q08722 whole entry, looked up): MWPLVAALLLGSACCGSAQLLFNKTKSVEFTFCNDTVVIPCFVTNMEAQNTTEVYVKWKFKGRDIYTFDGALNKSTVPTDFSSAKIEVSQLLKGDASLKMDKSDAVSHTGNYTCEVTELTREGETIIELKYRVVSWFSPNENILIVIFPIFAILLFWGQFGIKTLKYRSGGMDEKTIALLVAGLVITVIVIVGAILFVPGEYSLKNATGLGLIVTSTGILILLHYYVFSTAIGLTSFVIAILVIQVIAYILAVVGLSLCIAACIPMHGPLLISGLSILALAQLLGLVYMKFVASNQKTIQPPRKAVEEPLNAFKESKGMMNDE
How it was run: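 Biotinylated Avi-tagged SIRPalpha (25 nM) preincubated 30 min with compound, then His-tagged CD47 (12.5 nM) added 30 min; AlphaScreen with Ni-NTA acceptor and streptavidin donor beads. PBS pH 7.4, 0.05% IGEPAL, room temperature; 7-point titrations.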

[7] = qHTS of pediatric cancer cell lines to identify multiple opportunities for drug repurposing: Primary screen for TC32 cells (AID 1347089); note: nearly all actives have a fitted effect of over 60% in size
How it was run: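 In the primary qHTS, MIPE compounds were tested at 11 concentrations (0.78 nM to 46 µM) and NPC compounds at 8 (0.59 nM to 46 µM) on TC32 cells for 48 h. CellTiter-Glo luminescence gave viability.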

[8] = qHTS of pediatric cancer cell lines to identify multiple opportunities for drug repurposing: Primary screen for DAOY cells (AID 1347090); note: series mostly up to about 46 µM; nearly all actives have a fitted effect of over 55% in size
How it was run: (§1)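 Viability measured as metabolically active cells via CellTiter-Glo luminescence following 48 hours of compound exposure, 11-point dilutions in confirmatory testing. 500-1,000 cells/well plated 5 hours before dosing; controls were DMSO and 2.3 µM bortezomib.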

[9] = qHTS of pediatric cancer cell lines to identify multiple opportunities for drug repurposing: Primary screen for SJ-GBM2 cells (AID 1347091)
How it was run: as §1

[10] = qHTS of pediatric cancer cell lines to identify multiple opportunities for drug repurposing: Primary screen for A673 cells (AID 1347092); note: nearly all actives have a fitted effect of over 45% in size
How it was run: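 48 h compound exposure, A673, 500-1,000 cells/well, 37 degrees C/5% CO2. MIPE: 11-point, 0.78 nM-46 µM; NPC: 8-point, 0.59 nM-46 µM (final). Readout CellTiter-Glo luminescence after 15 min RT.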

[11] = qHTS of pediatric cancer cell lines to identify multiple opportunities for drug repurposing: Primary screen for SK-N-MC cells (AID 1347093); note: series mostly up to about 46 µM
How it was run: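 Metabolically active cells were quantified by ATP-dependent luminescence (CellTiter-Glo, 15 min at room temperature) following 48 h treatment. Cells had been plated at 500-1,000 per well and settled for 5 h beforehand.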

[12] = qHTS of pediatric cancer cell lines to identify multiple opportunities for drug repurposing: Primary screen for BT-37 cells (AID 1347094); note: series mostly up to about 57 µM
How it was run: (§2)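 CRCs from 8- or 11-point titrations (lowest final 0.59 nM NPC, 0.78 nM MIPE). Cell viability: CellTiter-Glo after 48 h incubation, 15 min room-temperature development, luminescence imaging.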

[13] = qHTS of pediatric cancer cell lines to identify multiple opportunities for drug repurposing: Primary screen for NB-EBc1 cells (AID 1347095)
How it was run: as §2

[14] = qHTS of pediatric cancer cell lines to identify multiple opportunities for drug repurposing: Primary screen for U-2 OS cells (AID 1347096); note: nearly all actives have a fitted effect of over 50% in size
How it was run: (§3)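 Viability after 48 h compound treatment at 37C, 500-1,000 cells/well, read as ATP luminescence with CellTiter-Glo. Primary screens used 11-point (MIPE, 0.78 nM-46 µM) or 8-point (NPC, 0.59 nM-46 µM) final concentrations; follow-up screens used 11-point dilutions.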

[15] = qHTS of pediatric cancer cell lines to identify multiple opportunities for drug repurposing: Primary screen for SK-N-SH cells (AID 1347098);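 note: DMSO served as neutral control and bortezomib at 2.3 µM as positive control; nearly all actives have a fitted effect of over 65% in size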
How it was run: (§4)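 Cells (500-1,000/well) rested 5 h, then received compounds for 48 h; metabolically active cells were measured by CellTiter-Glo luminescence. Final concentrations spanned up to 46 µM (MIPE, 11-point) or 0.59 nM-46 µM (NPC, 8-point) in primary screens, 11-point in follow-ups.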

[16] = qHTS of pediatric cancer cell lines to identify multiple opportunities for drug repurposing: Primary screen for NB1643 cells (AID 1347099); note: nearly all actives have a fitted effect of over 50% in size
How it was run: as §2

[17] = qHTS of pediatric cancer cell lines to identify multiple opportunities for drug repurposing: Primary screen for LAN-5 cells (AID 1347100)
How it was run: as §3

[18] = qHTS of pediatric cancer cell lines to identify multiple opportunities for drug repurposing: Primary screen for BT-12 cells (AID 1347101); note: nearly all actives have a fitted effect of over 25% in size
How it was run: as §4

[19] = qHTS of pediatric cancer cell lines to identify multiple opportunities for drug repurposing: Primary screen for Rh18 cells (AID 1347102); note: nearly all actives have a fitted effect of over 65% in size
How it was run: as §3

## CCCN(CCC)CCc1c[nH]c2ccc(C(N)=O)cc12
[1]
  Potency: inactive
[2]
  Potency: inactive
[3]
  Potency: inactive
[4]
  Potency: inactive
[5]
  Potency: inactive

## C[N+](C)(C)CC#CCOC(=O)Nc1cccc(Cl)c1
[6]
  Potency: inactive
[1]
  Potency: inactive
[2]
  Potency: inactive
[3]
  Potency: inactive
[4]
  Potency: inactive
[5]
  Potency: inactive

## NC(=O)CI
[6]
  Potency: inactive
[1]
  Potency: inactive
[2]
  Potency: inactive
[3]
  Potency: inactive
[4]
  Potency: inactive
[5]
  Potency: inactive

## O=C1C=CC(=O)C=C1
[6]
  Potency: inactive
[1]
  Potency: inactive
[3]
  Potency: inactive
[4]
  Potency: inactive

## CCCN1CCC[C@@H](c2cccc(O)c2)C1
[6]
  Potency: inactive
[1]
  Potency: inactive
[2]
  Potency: inactive
[3]
  Potency: inactive
[4]
  Potency: inactive
[5]
  Potency: inactive

## NC(CCCCCP(=O)(O)O)C(=O)O (configuration not stated)
[6]
  Potency: inactive
[1]
  Potency: inactive
[2]
  Potency: inactive
[3]
  Potency: inactive
[4]
  Potency: inactive
[5]
  Potency: inactive

## N#CCCN
[6]
  Potency: inactive
[1]
  Potency: inactive
[2]
  Potency: inactive
[3]
  Potency: inactive
[4]
  Potency: inactive
[5]
  Potency: inactive

## CN1CCC(c2c[nH]c3ccc(O)cc23)CC1
[6]
  Potency: inactive
[1]
  Potency: inactive
[2]
  Potency: inactive
[3]
  Potency: inactive
[4]
  Potency: inactive
[5]
  Potency: inactive

## CCCN1CCc2cc(O)cc3c2[C@H]1Cc1ccc(O)c(O)c1-3
[6]
  Potency: inactive
[1]
  Potency: inactive
[2]
  Potency: inactive
[3]
  Potency: inactive
[4]
  Potency: inactive
[5]
  Potency: inactive

## Cc1c2ccncc2c(C)c2c1[nH]c1ccccc12
[6]
  Potency: inactive
[1]
  Potency: inactive
[2]
  Potency: inactive
[5]
  Potency: inactive

## NNC(N)=O
[6]
  Potency: inactive
[1]
  Potency: inactive
[2]
  Potency: inactive
[3]
  Potency: inactive
[4]
  Potency: inactive
[5]
  Potency: inactive

## NNC(=O)c1ccc(O)cc1
[6]
  Potency: inactive
[1]
  Potency: inactive
[2]
  Potency: inactive
[3]
  Potency: inactive
[4]
  Potency: inactive
[5]
  Potency: inactive

## O=[N+]([O-])/C=C/c1ccc2c(c1)OCO2
[6]
  Potency: inactive
[1]
  Potency: inactive
[2]
  Potency: inactive
[4]
  Potency: inactive
[5]
  Potency: inactive

## CC(N)Cc1c[nH]c2ccc(O)cc12 (configuration not stated)
[6]
  Potency: inactive
[1]
  Potency: inactive
[2]
  Potency: inactive
[3]
  Potency: inactive
[4]
  Potency: inactive
[5]
  Potency: inactive

## COc1ccc2c(c1)C13CCCCC1C(C2)N(C)CC3 (configuration not stated)
[6]
  Potency: inactive
[1]
  Potency: inactive
[2]
  Potency: inactive
[3]
  Potency: inactive
[4]
  Potency: inactive
[5]
  Potency: inactive

## COc1cc(CC(C)N)c(OC)cc1I (configuration not stated)
[1]
  Potency: inactive
[2]
  Potency: inactive
[3]
  Potency: inactive
[4]
  Potency: inactive
[5]
  Potency: inactive

## CCN1C[C@@]2(COC)C3[C@@H](OC)C4[C@@H]1C3([C@@H]1C[C@]3(O)[C@H](OC(=O)c5ccccc5)[C@@H]1[C@]4(OC(C)=O)[C@@H](O)[C@@H]3OC)[C@H](OC)C[C@H]2O
[6]
  Potency: inactive
[1]
  Potency: inactive
[2]
  Potency: inactive
[3]
  Potency: inactive
[4]
  Potency: inactive
[5]
  Potency: inactive

## CN(N=O)c1cc(O)ccc1O
[1]
  Potency: inactive
[2]
  Potency: inactive
[3]
  Potency: inactive
[4]
  Potency: inactive
[5]
  Potency: inactive

## CC(C)[C@@]1(NC(=O)[C@@H]2C[C@@H]3c4cccc5[nH]cc(c45)C[C@H]3N(C)C2)O[C@@]2(O)[C@@H]3CCCN3C(=O)[C@H](Cc3ccccc3)N2C1=O
[1]
  Potency: inactive
[2]
  Potency: inactive
[3]
  Potency: inactive
[4]
  Potency: inactive
[5]
  Potency: inactive

## Cc1o[nH]c(=O)c1CC(N)C(=O)O (configuration not stated)
[6]
  Potency: inactive
[1]
  Potency: inactive
[2]
  Potency: inactive
[3]
  Potency: inactive
[4]
  Potency: inactive
[5]
  Potency: inactive

## NC(=O)c1ccc(OCC(O)CN2CC=C(c3ccc(F)cc3)CC2)cc1 (configuration not stated)
[6]
  Potency: inactive
[1]
  Potency: inactive
[2]
  Potency: inactive
[3]
  Potency: inactive
[4]
  Potency: inactive
[5]
  Potency: inactive

## CCCN(CCC)[C@@H]1CCc2cccc(O)c2C1
[6]
  Potency: inactive
[1]
  Potency: inactive
[2]
  Potency: inactive
[3]
  Potency: inactive
[4]
  Potency: inactive
[5]
  Potency: inactive

## c1ccc2c(c1)[I+]c1ccccc1-2
[6]
  Potency: inactive
[1]
  Potency: inactive
[3]
  Potency: 1.58 µM (active)
[4]
  Potency: 6.31 µM (active)

## N[C@@H](CCl)C(=O)O
[1]
  Potency: inactive
[2]
  Potency: inactive
[3]
  Potency: inactive
[4]
  Potency: inactive
[5]
  Potency: inactive

## N[C@@H](Cn1ccc(=O)[nH]c1=O)C(=O)O
[1]
  Potency: inactive
[2]
  Potency: inactive
[3]
  Potency: inactive
[4]
  Potency: inactive
[5]
  Potency: inactive

## CCCn1c(C)c(C(=O)c2ccc3ccccc3c2)c2ccccc21
[1]
  Potency: inactive
[2]
  Potency: inactive
[3]
  Potency: inactive
[4]
  Potency: inactive
[5]
  Potency: inactive

## C[C@@H]1[C@@H]2Cc3ccc(O)cc3[C@@]1(C)CCN2CC1CC1
[1]
  Potency: inactive
[2]
  Potency: inactive
[3]
  Potency: inactive
[4]
  Potency: inactive
[5]
  Potency: inactive

## CCCSP(=O)(OCC)SCCC
[3]
  Potency: inactive
[4]
  Potency: inactive
[7]
  outcome: inactive
[8]
  Potency: inactive
[9]
  outcome: inactive
[10]
  Potency: inactive
[11]
  Potency: inactive
[12]
  Potency: inactive
[13]
  outcome: inactive
[14]
  Potency: inactive
[15]
  Potency: inactive
[16]
  Potency: inactive
[17]
  outcome: inactive
[18]
  Potency: inactive
[19]
  Potency: inactive
